Bioassay records deposited in PubChem BioAssay by National Center for Advancing Translational Sciences (NCATS).
The list is not random: actives were taken first. Their share in the collection is about 19%.
SARS PLpro yeast: blocks SARS-CoV papain-like protease in a yeast assay. S. cerevisiae expressing SARS-CoV PLpro, growth rescue. Potency, µM (titrated, usually from 32.9 µM), inactives show at the highest dose activity, positive = growth rescue, actives largely listed as activators. 330,000 tested, 0.19% active; calls by dose curve; also: potency is read from the fitted curve at half-maximal effect; 0% is about no effect; nearly all actives have a fitted effect of over 55% in size
Pf growth 48h: P. falciparum growth inhibition at 48 hours (one generation) | P. falciparum luciferase growth in erythrocytes, 48 h | 310,000 tested, 5.9% active | AID 504832 | Potency, µM (titrated, usually from 28.7 µM), for inactives: at the highest dose activity change, negative = inhibition, usual class: inhibitors; also: potency is read from the fitted curve at half-maximal effect; % is scaled to controls: 0 for no effect and ±100 for the full control effect
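Parasite viability was followed by luminescence of a genomically integrated firefly luciferase. Cultures held 0.1% parasitemia at 2% hematocrit (final), incubated under 5% CO2 at 37 C.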
CHX counter: counter-screen hit for Shiga toxin inhibitors, cycloheximide; cell reporter, cycloheximide protein synthesis inhibition counterscreen; max response, %; 300,000 tested, 12% active; in the data active = max response mostly above about 13%, no sharp cut-off; inactive = mostly below about 14%; also: read at 38.3 µM for the half of the compounds with a filed dose; 0% is about no effect
Pf growth 96h: P. falciparum growth inhibition at 96 hours; P. falciparum luciferase reporter growth, 96 h; 320,000 tested, 6.9% active; AID 504834; Potency, µM (series often up to 28.7 µM), for the others: at the top dose activity change, negative = inhibition, usual class: inhibitors; also: potency is read from the fitted curve at half-maximal effect; % is scaled to controls: 0 for no effect and ±100 for the full control effect
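P. falciparum expressing integrated firefly luciferase grown in erythrocytes (2% hematocrit, 0.05% parasitemia final) with compounds for 96 hours at 37 C, 5% CO2. Growth inhibition read as loss of luminescence after adding luciferase detection reagent.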
Shiga inhibitor: blocks Shiga toxin action in Vero cells; AID 2315; 290,000 tested, 9.2% active; inhibition, % at 38.7 µM; Vero cells, Shiga toxin protein synthesis inhibition reporter; in the data active = inhibition mostly above about 28%, no sharp cut-off; inactive = mostly below about 43%; also: 0% is about no effect
AMA1-RON2 inh: disrupts binding of P. falciparum AMA1 to RON2 | AlphaScreen AMA1-biotinylated RON2 peptide binding | Potency, µM (doses to about 58.2 µM), for the others: at the highest dose activity change, negative = inhibition, most hits filed as inhibitors | 360,000 tested, 0.2% active | AID 720542;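 also: potency is read from the fitted curve at half-maximal effect; 0% = vehicle wells and -100% = peptide control; nearly all actives have a fitted effect of over 45% in size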
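AMA1 (3D7) with his tag at 25 nM final met compounds first, then biotinylated RON2 peptide at 25 nM; detection used donor plus acceptor beads, 10 µg/mL apiece, read by AlphaScreen after 30 min at room temperature.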
Active calls of the source: *; ? = inconclusive; · = not tested or not shown; + = active, no number; [ ] = another dose, or the depositor's remark. Unless noted, calls follow the shape of the dose curve; as a rule, active = well fitted curve in the direction sought with a large enough effect; inconclusive = small, poorly fitted or top-dose-only effect, or another doubt; inactive = no such curve, though single readings can be large; an effect the other way counts as inactive or inconclusive.

SMILES	SARS PLpro yeast	Pf growth 48h	CHX counter	Pf growth 96h	Shiga inhibitor	AMA1-RON2 inh
CCC(C)OC1OC(CO)C(O)C(O)C1NC(C)=O (centres undefined)	7.4%	-0.4%	-1.2	18.5%	-12.1	0.0%
c1ccc(OCc2ccc(CCCN3CCOCC3)cc2)cc1	-2.2%	38.1%	26.0*	3.3%	28.4*	-6.5%
O=c1c2sccc2nc(SCc2ccc([N+](=O)[O-])cc2)n1Cc1ccccn1	10.2%	4.9%	25.6*	-15.8%	61.9*	-14.2%
CCOc1ccc(C(=O)Nc2nnc(SCC(=O)NCC3CCCO3)s2)cc1OCC (centres undefined)	-11.3%	0.8%	0.9	7.7%	-7.2	-2.3%
CN(C1CCCCC1)S(=O)(=O)c1cccc(C(=O)Nc2ccccn2)c1	-10.8%	?	·	?	·	-4.2%
COc1ccccc1CNC(=O)c1ccc(OC(C)C)cc1	-0.5%	14.9%	14.6*	15.1%[5.75 µM]	56.1*	-15.3%
COc1cc(CCNC(=O)CCCn2c(=O)c3cccn3c3cccnc32)cc(OC)c1OC	9.2%	-19.2%	-3.9	?	-10.9	10.9%
CC(C)C[C@@H](CSc1ccc(Br)cc1)N1CCN(CCc2ccccc2)CCC1=O	-9.9%	?	9.8	?	-12.7	58.7%
CCCCOc1ccc(CN2CCN(CCO)CC2)cc1	0.3%	30.9%	28.6*	·	24.2	-1.4%
CCOC(=O)c1cc(C(C)(C)C)oc1CN	-0.8%	?	-3.3	·	-3.1	6.6%
CCOC(=O)[C@H]1[C@H]2COc3ccc(OC)cc3[C@@H]2N2C(=O)c3cc(C)ccc3NC(=O)[C@@]12C	0.1%	?	·	?	·	-3.7%
COCC1CCN(C(=O)c2cc(COc3ccc(F)cc3F)on2)C1 (centres undefined)	-8.4%	5.8%	19.5*	-1.7%	39.4	-6.2%
Clc1cccc(OCCN2CCCC2)c1	-1.6%	-9.4%	-1.9	100.7%	-13.2	-13.0%
Cc1cc(N2CCOCC2)ccc1/C=C1\NC(=O)N(CC(=O)Nc2ccc(F)cc2)C1=O	0.3%	57.5%	22.7*	2.94µM*	90.6*	-1.7%
N#CC1=C(N)Oc2c(ccc3ccccc23)C1c1ccsc1 (centres undefined)	-13.3%	48.0%	20.3*	225.1%	57.4*	5.0%
Cc1cccc(-n2ncc3c(NCc4ccco4)ncnc32)c1	-21.8%	313.5%	34.5*	334.9%	64.4*	-1.8%
CCOC(=O)C1CCN(C(=O)c2cc(S(=O)(=O)N3CCOCC3)c(Cl)cc2Cl)CC1	1.1%	-15.7%	6.2	119.9%	-2.1	1.9%
Cc1noc(C)c1S(=O)(=O)N1CCCC(C(=O)NCC2CCCO2)C1 (centres undefined)	1.1%	-2.6%	-1.9	9.28µM*	-13.3	-19.7%
COc1ccc(C2/C=C\CN(C(=O)C3CC3)C(Cc3ccccc3)C(=O)N2Cc2ccc(F)cc2)cc1 (centres undefined)	·	·	15.1	·	-7.0	·
CC1(C)CC2(CC(c3ccccc3)c3ccc(O)cc3O2)NC(=S)N1 (centres undefined)	0.5%	-10.3%	1.0	?	-15.6	38.1%
COc1ccc(/C=N\NC(=O)C2COc3ccccc3O2)cc1O (centres undefined)	0.8%	-3.0%	19.8*	5.9%	62.4*	73.2%
O=C(C/C=N/OCc1c(Cl)cccc1Cl)c1ccccc1	-1.7%	?	37.0*	?	47.8	1.3%
O=C1N(c2ccccc2C(F)(F)F)O[C@@]1(c1ccccc1)C1CCCCC1	-13.8%	1.47µM*	·	?	·	33.9%
COc1cccc(OCc2ccc(C(=O)NCC3CCCO3)cc2)c1 (centres undefined)	-8.2%	3.5%	27.8*	-28.4%	36.6*	-17.3%
Cn1c(=O)n(CCOc2ccc(Cl)cc2Cl)c2ccccc21	-0.9%	·	-0.7	23.9%	-8.8	-9.3%
SMILES	SARS PLpro yeast	Pf growth 48h	CHX counter	Pf growth 96h	Shiga inhibitor	AMA1-RON2 inh
N#Cc1c(N2CCOCC2)nsc1-c1ccccc1	-0.8%	69.1%	40.1*	91.0%	75.2*	4.5%
O=C(N/N=C/c1ccc(N2CCOCC2)cc1)c1ccncc1	-4.1%	-21.8%	·	-9.5%	·	7.7%
Cn1cc(Br)c(NS(=O)(=O)c2ccc(Cl)s2)n1	0.2%	40.4%	7.3	53.2%	-4.4	-5.8%
COc1ccc(C(=O)OCC(=O)NCc2ccc3c(c2)OCO3)cc1S(=O)(=O)N1CCOCC1	2.9%	·	·	·	·	-0.9%
Cc1onc(-c2ccc(Cl)cc2Cl)c1-c1csc(COc2ccccc2)n1	-1.7%	?	1.0	?	23.7	17.0%
N#Cc1c(N)sc2c1CCN(CCc1ccccc1)C2	-14.2%	10.4µM*	-2.4	78.9%	11.0	-0.3%
CC1CN(C(=O)Cc2ccc(-c3ccccc3)cc2)CC(C)O1 (centres undefined)	1.0%	-2.7%	18.0	·	-17.9	7.4%
COc1cc(C(=O)N2c3ccccc3CCC2C)cc(OC)c1OC (centres undefined)	-0.6%	-15.0%	-1.8	?	·	5.1%
Nc1cc(Cl)ccc1C(=O)OCC(=O)N1CCCCCC1	-8.7%	·	·	·	·	13.2%
Cc1nc(-c2ccncc2)sc1C(=O)Nc1ccc(Cl)cc1	10.7%	?	-1.7	-8.4%	-10.2	-11.8%
C[C@H]1[C@@H](Cc2cc(Cl)cc(Cl)c2)N(c2ccccc2)c2ccccc2CN1Cc1ccccc1	·	·	·	·	·	25.2%
CN(C)c1ccc(CNC(=O)CCS(=O)(=O)c2ccc3c(c2)oc(=O)n3C)cc1	-6.2%	?	9.1	6.6%	4.7	-0.3%
CCN1CCc2nc3ccccc3c(C(=O)Nc3ccc(F)cc3)c2C1	-0.7%	2.08µM*	-4.3	?	-5.8	-2.6%
Nc1cc(Cl)ccc1C(=O)OCC(=O)N1CCCC1	3.5%	61.0%	17.3*	82.9%	35.0	-2.8%
FC(F)(F)c1ccccc1N1CC1c1ccncc1 (centres undefined)	-2.3%	·	-3.4	2.0%	-2.1	2.1%
COc1ccccc1OCc1ccc(C(=O)Nc2ccccc2F)cc1	10.5%	104.8%	6.7*	1.8%	47.3*	-11.4%
CN(C)c1ccc(C(=O)c2ccc(N(C)C)cc2)cc1	-14.2%	·	17.4*	102.6%	40.0	-10.9%
CC(C)=CCC1C(=O)N(c2ccccc2)N(c2ccccc2)C1=O	·	?	·	7.57µM*	·	·
C=CC[C@@H](CC(=O)N[C@@H](CO)Cc1ccccc1)C(=O)N[C@H](C)COC(=O)[C@@H](CC=C)Cc1ccc(F)cc1	8.0%	·	·	·	·	7.3%
CC1(C)NC(=O)N(CCOCCOc2c(Cl)cc(Cl)cc2Cl)C1=O	10.5%	·	-5.3	-10.6%	-9.4	1.7%
Cc1cc([N+](=O)[O-])cnc1Sc1nccn1C	-13.5%	-0.7%	-3.9	12.1%	-10.3	5.6%
CCCCCNC(=O)Cn1c(=O)c2c(ncn2CC(C)C)n(Cc2ccccc2)c1=O	-0.8%	?	-2.9	0.0%	-8.4	-16.5%
Cc1noc(C)c1NC(=O)N(C)C[C@H]1Oc2ccc(NC(=O)Cn3cnnn3)cc2C(=O)N([C@H](C)CO)C[C@@H]1C	0.9%	·	·	·	·	-0.6%
